The full list was thinned out, with the strongest signals kept by preference.

What all share (experiment): glycan array binding signal (z-score within array); higher = stronger binding
Common to all, as to settings: glycan notation: IUPAC condensed, linker removed

The target of experiment [1] is GlcNAc(b1-3)[GlcNAc(b1-6)]GlcNAc(b1-4)GlcNAc. A digest of the protocol:
(§1)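 The binding signal is a Z-score computed within each array. Data were drawn from 3228 arrays in the Consortium for Functional Glycomics database, restricted to those with a known protein sequence. Scores were averaged over arrays of the same protein sequence at different concentrations or buffers, and over linkers, and negative values can be taken as non-binding.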

The target in experiment [2] is GlcNAc(b1-4)[GlcNAc(b1-6)]GalNAc. A digest of the protocol:
as §1

For experiment [3], the target named is GlcNAc6S(b1-3)Gal(b1-4)GlcNAc. A digest of the protocol:
as §1

The target in a further experiment is Man(a1-2)Man(a1-3)Man. A digest of the protocol:
as §1

In experiment [4] the target is Man(a1-2)Man(a1-3)[Man(a1-2)Man(a1-6)]Man(a1-6)[Man(a1-2)Man(a1-2)Man(a1-3)]Man. A digest of the protocol: as §1
Experiment [5] deals with Man(a1-3)[Man(a1-6)]Man(a1-6)[Man(a1-2)Man(a1-3)]Man(b1-4)GlcNAc(b1-4)GlcNAc. A digest of the protocol: as §1
In experiment [6] the target is Man(a1-3)[Man(a1-6)]Man(a1-6)[Man(a1-3)]Man(b1-4)GlcNAc(b1-4)GlcNAc. A digest of the protocol:
as §1

In experiment [7] the target is Neu5Ac(a2-3)Gal(b1-3)GlcNAc. The procedure, abridged:
as §1

Experiment [8] deals with Neu5Ac(a2-3)Gal(b1-4)GlcNAc(b1-3)Gal(b1-4)GlcNAc(b1-3)Gal(b1-4)GlcNAc(b1-2)Man(a1-3)[Neu5Ac(a2-3)Gal(b1-4)GlcNAc(b1-3)Gal(b1-4)GlcNAc(b1-3)Gal(b1-4)GlcNAc(b1-2)Man(a1-6)]GalNAc. The procedure, abridged: as §1
Experiment [9] has as its target Neu5Ac(a2-3)Gal(b1-4)GlcNAc(b1-3)Gal(b1-4)GlcNAc(b1-3)GalNAc. A digest of the protocol:
as §1

Experiment [10] has as its target Neu5Ac(a2-3)Gal(b1-4)[Fuc(a1-3)]GlcNAc(b1-3)GalNAc. The procedure, abridged: as §1
The target in the next experiment is Neu5Ac(a2-6)Gal. A digest of the protocol:
as §1

In experiment [11] the target is Neu5Ac(a2-6)Gal(b1-4)GlcNAc(b1-3)Gal(b1-4)GlcNAc(b1-3)Gal(b1-4)GlcNAc. A digest of the protocol:
as §1

In experiment [12] the target is Neu5Ac(a2-6)Gal(b1-4)GlcNAc(b1-3)Gal(b1-4)GlcNAc(b1-3)Gal(b1-4)GlcNAc(b1-2)Man(a1-3)[Neu5Ac(a2-6)Gal(b1-4)GlcNAc(b1-3)Gal(b1-4)GlcNAc(b1-3)Gal(b1-4)GlcNAc(b1-2)Man(a1-6)]GalNAc. The procedure, abridged:
as §1

The target in experiment [13] is Neu5Ac(a2-6)Gal(b1-4)GlcNAc(b1-3)Gal(b1-4)GlcNAc(b1-6)[Gal(b1-3)]GalNAc. A digest of the protocol:
as §1

Experiment [14] has as its target Neu5Ac(a2-8)Neu5Ac(a2-3)Gal(b1-3)GalNAc(b1-4)[Neu5Ac(a2-8)Neu5Ac(a2-3)]Gal(b1-4)Glc. The procedure, abridged: as §1
Experiment [15] concerns the target Neu5Ac(a2-8)Neu5Ac(a2-8)Neu5Ac(a2-3)[Gal(b1-3)GalNAc(b1-4)]Gal(b1-4)Glc. The procedure, abridged:
as §1

For experiment [16], the target named is Neu5Ac(b2-6)Gal(b1-4)GlcNAc. A digest of the protocol:
as §1

For experiment [17], the target named is Neu5Gc(a2-3)Gal(b1-4)GlcNAc. The procedure, abridged:
as §1

B1: ECA (Erythrina cristagalli), P83410 (protein)
chain: VETISFSFSEFEPGNDNLTLQGAALITQSGVLQLTKINQNGMPAWDSTGRTLYTKPVHMWDSTTGTVASFETRFSFSIEQPYTRPLPADGLVFFMGPTKSKPAQGYGYLGVFNNSKQDNSYQTLAVEFDTFSNPWDPPQVPHIGIDVNSIRSIKTQPFQLDNGQVANVVIKYDAPSKILHVVLVYPSSGAIYTIAEIVDVKQVLPDWVDVGLSGATGAQRDAAETHDVYSWSFQASLPE
In the case of B1, the “glycan array binding signal (z-score)” value in experiment [1] was -0.277; in experiment [2], -0.228; in [3], -0.243; with Man(a1-2)Man(a1-3)Man it was -0.285; in experiment [4], -0.091; in experiment [5], 1.29. Also, the “glycan array binding signal (z-score)” value in experiment [6] is -0.177; in experiment [7], -0.269; in [8], 7.35; in [9], -0.407; in experiment [10] it was 0.567; in the experiment with Neu5Ac(a2-6)Gal, -0.208. Moreover, the “glycan array binding signal (z-score)” value in experiment [11] was -0.578; in experiment [12], 5.2; in experiment [13], 0.104; in experiment [14], -0.352; in experiment [15], 0.194; in experiment [16], -0.088. In addition, the “glycan array binding signal (z-score)” value in experiment [17] is -0.327.

For the origin of these results see the supplement of paper PMC8728848.
